TrxR1 substrate: is turned over as a substrate by rat TrxR1; purified TrxR1 substrate turnover, NADPH consumption readout; Potency, µM (titrated, usually from 114 µM), inactives show at the highest dose activity change, negative = substrate turnover; 390,000 compounds, 0.01% hits; also: nearly all actives have a fitted effect of over 50% in size
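Rat TrxR1, dispensed at 90 nM, was prereduced with 400 uM NADPH (final) for 5 min at ~22 deg C, then incubated with compound 15 min before 400 uM selenite. A first-read NADPH fluorescence drop versus no-compound background flagged substrates.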
KAT2A inh: blocks human GCN5L2 histone acetyltransferase; Q92830; Potency, µM (top dose mostly 58.9 µM), without a hit: at the highest dose activity change, negative = inhibition, hits mostly inhibitors; GCN5L2 HAT assay, ThioGlo1 CoA-SH fluorescence; 390,000 compounds, 0.21% hits
Target sequence (Q92830 whole entry, looked up): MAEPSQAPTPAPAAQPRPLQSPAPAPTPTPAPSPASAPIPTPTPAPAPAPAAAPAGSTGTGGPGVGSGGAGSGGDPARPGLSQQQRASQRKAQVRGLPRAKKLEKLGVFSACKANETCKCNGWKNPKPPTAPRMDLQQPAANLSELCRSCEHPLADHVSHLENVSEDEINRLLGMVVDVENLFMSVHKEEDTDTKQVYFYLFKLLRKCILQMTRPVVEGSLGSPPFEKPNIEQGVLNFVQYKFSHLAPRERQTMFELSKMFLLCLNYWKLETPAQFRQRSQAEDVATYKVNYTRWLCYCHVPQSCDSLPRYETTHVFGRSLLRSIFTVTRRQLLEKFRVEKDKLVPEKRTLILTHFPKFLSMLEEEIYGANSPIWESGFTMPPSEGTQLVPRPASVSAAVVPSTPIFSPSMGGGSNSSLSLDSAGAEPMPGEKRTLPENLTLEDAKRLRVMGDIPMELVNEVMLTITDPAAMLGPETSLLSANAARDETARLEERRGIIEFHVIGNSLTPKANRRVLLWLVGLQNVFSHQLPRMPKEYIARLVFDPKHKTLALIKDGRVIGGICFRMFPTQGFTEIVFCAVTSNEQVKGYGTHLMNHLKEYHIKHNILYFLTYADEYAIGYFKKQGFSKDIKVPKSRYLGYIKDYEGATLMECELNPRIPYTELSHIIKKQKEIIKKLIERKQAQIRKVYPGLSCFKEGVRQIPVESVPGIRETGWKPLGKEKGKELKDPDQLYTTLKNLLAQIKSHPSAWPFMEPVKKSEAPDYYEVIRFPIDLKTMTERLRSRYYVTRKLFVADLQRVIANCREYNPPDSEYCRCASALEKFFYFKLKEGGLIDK
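Fluorescence readout, Ex340nm/Em540nm: ThioGlo1 (50uM final) reacts with free CoA thiol released as 20nM GCN5L2 acetylates H3(1-25) peptide (75uM) using acetyl-CoA (70uM). Compound and enzyme sat 15 min beforehand; 20 min room-temperature reaction.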
TrxR1 inh: inhibitors of rat thioredoxin reductase 1. recombinant rTrxR1, NADPH fluorescence consumption, selenite substrate. O89049. 390,000 compounds, 1% hits. Potency, µM (series often up to 114 µM), for inactives: top-dose activity change, negative = inhibition, hits mostly inhibitors; also: nearly all actives have a fitted effect of over 65% in size
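Rat TrxR1 (90 nM in the dispensed reagent) was pre-reduced with 400 uM NADPH for 5 min at room temperature, then incubated with compound for 15 min. After 400 uM selenite was added, NADPH fluorescence (Ex 340/Em 450 nm) was followed for 8 min.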
VDR inh: blocks the human vitamin D receptor; 400,000 compounds, 0.93% hits; VDR-SRC2-3 peptide fluorescence polarization, 2 h; Potency, µM, inactives show max response, negative = inhibition, most hits filed as inhibitors
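FP read-out; VDR + SRC2-3 coactivator peptide; 23 nl compound by pintool; 2 h RT incubation; reagents held at 4 deg C, protected from light.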
Starred values were filed as active, the others as inactive; ? = inconclusive; · = no result given; ! = not confirmed by another sample; [ ] = dose if it differs, or a comment. Rows were chosen to be rich in hits. Some 1.8% of all compounds tested hit in one or more screens of this group. Calls follow the shape of the dose curve; as a rule, active = well fitted curve in the direction sought with a large enough effect; inconclusive = small, poorly fitted or top-dose-only effect, or another doubt; inactive = no such curve, though single readings can be large; an effect the other way counts as inactive or inconclusive. % is scaled to controls: 0 for no effect and ±100 for the full control effect; potency is read from the fitted curve at half-maximal effect.

SMILES	TrxR1 substrate	KAT2A inh	TrxR1 inh	VDR inh
N#Cc1ccc(CSc2nnc(Cc3cccs3)n2Cc2ccco2)cc1	-5%	-26%	40µM*	?
Cc1cnc2c(C)ccc(C)c2c1/C=C/c1ccc(N(C)C)cc1	-10%	·	-3%	·
Cc1ccc(-n2nc(-c3ccco3)cc2C(=O)O)cc1	4%	0%	?	-5%
COc1ccc(-c2ccc(C3C4C=CCCC4(C)C(=O)N3Cc3ccccc3)c(F)c2)cc1 (configuration not stated)	-2%	·	-10%	-24%
CC(=O)Nc1ccc(NC(=S)NC(=O)/C=C/c2ccco2)cc1	2%	-10%	40µM*	?
COc1ccc(C(c2c(C)[nH]n(C(N)=S)c2=O)C(C#N)C#N)cc1 (configuration not stated)	-26%[11.4 µM]	2%	?	28µM*
CC1=NN(c2ccc(Cl)cc2)C(=O)C1C(c1cccc(O)c1)c1c(C)[nH]n(-c2ccc(Cl)cc2)c1=O (configuration not stated)	7%[57.1 µM]	-26%	?	79µM*
O=C(C[n+]1ccccc1Br)c1ccc(Cl)cc1	-5%	·	9%	·
CC(C)(C)OC(=O)N1CC=C2C(C#N)=C(N)C(C#N)(C#N)[C@H](c3cccnc3)[C@H]2C1	18%	9%	40µM*	?
COc1ccc(-c2cc(=O)c3ccc(F)cc3[nH]2)cc1	·	17%[88.6 µM]	·	18%
Cc1ccc(C)c(S(=O)(=O)N(C)c2ccc(OC(=O)CN3C(=O)NC4(CCCC4)C3=O)cc2)c1	-2%	·	9%	0%
O=C(CC(Nc1cccc(Cl)c1Cl)C(=O)OCC(=O)c1cccs1)c1ccccc1 (configuration not stated)	4%	-37%	?	10%
COc1ccccc1NC(CC(=O)c1ccccc1)C(=O)OCC(=O)c1ccc(F)cc1 (configuration not stated)	-2%	23%	35µM*	-20%
CCOC(=O)N1C=CC=C[C@@H]2[C@@H](N3C(=O)c4ccccc4C3=O)C(=O)N21	7%	0%	16µM*	-7%
COc1ccc(CNC(=O)c2nc(SCc3ccc(C)cc3)ncc2Cl)cc1	1%	0%	22%	8%
CCOc1ccc(CN(C)C(=O)CCl)cc1	13%[57.1 µM]	-4%	18µM*	-3%
COc1cc2c(cc1OC)C(c1ccc(N)cc1)=NNC(=O)C2	·	2%	·	-4%
Cc1nc([N+](=O)[O-])c(Br)n1CC(=O)c1ccc(F)cc1	6%	-13%	2.5µM*	6%
Cn1c(NCCN(CCO)CCCc2ccc([N+](=O)[O-])cc2)cc(=O)n(C)c1=O	-5%	-20%	9%	50µM*!
C/C(=N\NC(=S)NCc1ccccc1)c1ccco1	-12%	-12%	79µM*	-12%
CCOC(=O)c1[nH]c2ccccc2c1NC(=O)c1ccc(OC)c(OC)c1	4%[2.29 µM]	0%	-5%	17%
CN(C)C1CCC(CC2CCc3ccccc32)CC1 (configuration not stated)	9%	·	12%	·
c1ccc(Nc2ncncc2-c2ccoc2)cc1	·	-10%	·	56µM*
CCOC(=O)c1c(NC(=O)/C=C/C(=O)O)sc(C)c1-c1ccc(F)cc1	1%[57.1 µM]	-1%	-13%[57.1 µM]	22µM*
O=C1CC(c2ccco2)Cc2[nH]c(=O)c(C(=O)Nc3ccccc3)cc21 (configuration not stated)	-4%	·	-4%	·
SMILES	TrxR1 substrate	KAT2A inh	TrxR1 inh	VDR inh
CC(Oc1ccccc1)C(=O)N[C@@H]1C(=O)N2[C@@H]1SC(C)(C)[C@@H]2C(=O)OCc1ccccc1 (some centres not stated)	1%	·	50µM*	·
O=C(CN1CCN(S(=O)(=O)c2ccc(Cl)cc2)CC1)c1ccc(O)c(O)c1	-9%	?	25µM*	3%
Fc1ccccc1-c1ccc(-c2nc3ccc(Cl)cn3c2Nc2ccc(Cl)cc2)o1	3%	·	25µM*	?
O=C(NC(NC(=S)Nc1ccccc1C(=O)O)C(Cl)(Cl)Cl)c1ccccc1 (configuration not stated)	51%	-24%	15%[57.1 µM]	79µM*
O=C(COc1ccccc1C(=O)OCC(=O)N1CCOCC1)Nc1ccc(Br)cc1	4%	·	23%	·
Cc1ccc2nc(CN3CCN(S(=O)(=O)c4ccc(C(C)C)cc4)CC3)oc2c1	-3%[57.1 µM]	4%	8%[57.1 µM]	11%
CC(=O)N(C1CC(C)C(C#N)(C#N)C1(C#N)C#N)N(C)C (configuration not stated)	12%[57.1 µM]	4%	1.6µM*	35µM*
CC(C)C(C(=O)O)N1C(=O)/C(=C/c2ccc(Br)cc2)SC1=S (configuration not stated)	·	?	·	5µM*
CCOC(=O)C(=O)N1CCC(Cc2ccccc2)CC1	5%[57.1 µM]	-7%	31%[57.1 µM]	-6%
Nc1ncnc2c1ncn2[C@@H]1O[C@H](COP(=O)(O)OP(=O)(O)CP(=O)(O)O)[C@@H](O)[C@H]1O	·	5%	·	-7%
COc1cc(/C=C2/C(=O)NN(c3ccc(Cl)cc3)C2=O)cc(Br)c1O	-15%	?	-21%	71µM*
CC(C)C(Cl)=NOC(=O)Nc1ccc(S(N)(=O)=O)cc1	3%[11.4 µM]	·	0.79µM*	?
C=C(C)CSc1cc(C)c(C#N)c2nc3ccccc3n12	35%	?	11µM*	-17%
Nc1c(Cl)cc(/C=C2\C=Cc3ccccc32)cc1Cl	3%	·	0%	·
O=c1[nH]/c(=C/c2ccc3c(c2)OCO3)c(=O)[nH]/c1=C\c1ccc2c(c1)OCO2	-4%	·	22%[0.0914 µM]	·
O=C1CN(CC(=O)N2CCCCC2)c2ccccc2O1	0%	-4%	25µM*	-2%
COC(=O)c1ccc(NC(=O)CN2C(=O)c3cccc4cccc2c34)cc1	-3%	1%	9%	-16%
CCCCc1nc(S(=O)(=O)c2ccc(Cl)cc2)c(N2CCOCC2)o1	0%[11.4 µM]	-1%	1.6µM*	-6%
CCOc1cccc(CNn2cnnc2)c1OCc1ccccc1Cl	-9%	-1%	-4%	-10%
O=C(CCNc1cc(Cl)cc(Cl)c1)c1cccs1	3%	-4%	28µM*	1%
Cc1ccccc1-c1noc(-c2ccc(NCc3cccnc3)c([N+](=O)[O-])c2)n1	-7%	-6%	15%	22%
CCOC(=O)Cn1cnc2c(cnn2-c2ccc(C)c(C)c2)c1=O	4%	3%	13%	15%
